Experimental data from PubChem BioAssay (Tox21).
Where “and” joins values, the source holds several entries; their conditions need not be identical. Equal entries are not always repeated. Some structures have more than one record in an assay (separate samples or runs), and their calls can disagree. Calls of active or inactive are those of the source. Where a call stands in place of a potency, no number is given. Unless noted, the call rests on the fitted dose curve; in most records, active means well fitted curve in the direction sought with a large enough effect in the repeat runs; inconclusive means weak or mixed curves; inactive means no such curve, though single readings can be large; an effect the other way counts as inactive or inconclusive.

Key:
[1] = qHTS assay to test for compound auto fluorescence at 535 nm (green) in HEK293 cells (AID 720680)
[2] = qHTS assay to test for compound auto fluorescence at 460 nm (blue) in HEK293 cell free culture (AID 720681)
In short: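 Blue fluorescence (Ex 405/Em 460 nm, triamterene-equivalent) was read immediately after pin transfer of compound or DMSO into medium (DMEM, 10% FBS) without cells.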

[3] = qHTS assay to test for compound auto fluorescence at 535 nm (green) in HEK293 cell free culture (AID 720682)
In short: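 Each library compound, or DMSO control, is added by pintool to medium alone, comprising DMEM and 10% FBS. Emission at 535 nm following 485 nm excitation is quantified against fluorescein.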

[4] = qHTS assay to test for compound auto fluorescence at 590 nm (red) in HEK293 cell free culture (AID 720683)
In short: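 Red-channel autofluorescence of compounds in culture medium (DMEM, 10% FBS), no cells, measured at 540/590 nm. Rose Bengal sodium is the reference fluorophore for equivalence.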

[5] = qHTS assay to test for compound auto fluorescence at 590 nm (red) in HepG2 cell free culture (AID 720684)
In short: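 Plate contents were MEM with 10% FBS plus test compound or DMSO, no cells. Fluorescence was recorded with 540 nm excitation and 590 nm emission.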

[6] = qHTS assay to test for compound auto fluorescence at 460 nm (blue) in HepG2 cell free culture (AID 720685)
In short: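 Compound (23 nL) or DMSO pinned into cell-free MEM with 10% FBS; blue fluorescence read at 405/460 nm excitation/emission, expressed as auto-fluorescence equivalency to triamterene.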

[7] = qHTS assay to test for compound auto fluorescence at 535 nm (green) in HepG2 cell free culture (AID 720686)
[8] = target: Glucocorticoid receptor (Homo sapiens) (UniProt P04150); experiment: qHTS assay to identify small molecule agonists of the glucocorticoid receptor (GR) signaling pathway (AID 720691; active means well fitted activation curve with a large enough effect in the signal ratio in the repeat runs, not every such curve was filed as active; inconclusive means weak or mixed curves, or effect the other way; inactive means no such curve, though single readings can be large or run the other way; the % refers to the signal ratio; further: potency means the concentration at half of the fitted maximal effect)
In short: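 Agonist mode in a HeLa line carrying a GRE-controlled beta-lactamase reporter. Compounds act for 18 h at 37 C before a 2 h room-temperature FRET substrate step and fluorescence reading.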

[9] = qHTS assay to identify small molecule antagonists of the glucocorticoid receptor (GR) signaling pathway - cell viability counter screen (AID 720693); further: nearly all actives have a fitted effect of over 55% in size
[10] = qHTS assay for identifying genotoxic compounds that show differential cytotoxicity against isogenic chicken DT40 cell lines with known DNA damage response pathways - Rad54/Ku70 mutant cell line (AID 743015); further: nearly all actives have a fitted effect of over 60% in size; further: potency means the concentration at half of the fitted maximal effect
[11] = qHTS assay to identify small molecule antagonists of the androgen receptor (AR) signaling pathway - cell viability counter screen (AID 743033; further: nearly all actives have a fitted effect of over 45% in size; further: potency means the concentration at half of the fitted maximal effect)
[12] = qHTS assay to identify small molecule antagonists of the androgen receptor (AR) signaling pathway using the MDA cell line - cell viability counter screen (AID 743041; further: nearly all actives have a fitted effect of over 45% in size; further: potency means the concentration at half of the fitted maximal effect)
In short: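 R1881-driven MDA-kb2 AR-luc cells, 3,000/well, were dosed with library compounds for 16 h; cell health came from CellTiter-Fluor fluorescence in the reporter wells.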

[13] = target: Glucocorticoid receptor (Homo sapiens) (UniProt P04150); experiment: qHTS assay to identify small molecule antagonists of the glucocorticoid receptor (GR) signaling pathway (AID 720692; active means well fitted inhibition curve with a large enough effect in the signal ratio in the repeat runs, not every such curve was filed as active; inconclusive means weak or mixed curves, or effect the other way; inactive means no such curve, though single readings can be large or run the other way; the % refers to the signal ratio; further: potency means the concentration at half of the fitted maximal effect)
In short: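 Cells plated, rested 4 h at 37 C/5% CO2; compounds in DMSO pin-transferred; dexamethasone added to 5 nM final; 18 h at 37 C; B/G FRET substrate added, 2 h room temperature; fluorescence measured.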

[14] = qHTS assay for identifying genotoxic compounds that show differential cytotoxicity against isogenic chicken DT40 cell lines with known DNA damage response pathways - Rev3 mutant cell line (AID 743014); further: nearly all actives have a fitted effect of over 55% in size; further: potency means the concentration at half of the fitted maximal effect
[15] = qHTS assay to test for compound auto fluorescence at 460 nm (blue) in HepG2 cells (AID 720687)
In short: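 Blue-channel autofluorescence (Ex/Em 405/460 nm, triamterene-equivalent) was measured after 1 hr compound exposure at 37 C, 5% CO2. Cells were HepG2, plated overnight at 37 C in MEM plus 10% FBS.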

[16] = qHTS assay for identifying genotoxic compounds that show differential cytotoxicity against isogenic chicken DT40 cell lines with known DNA damage response pathways - wild type cell line (AID 743012); further: nearly all actives have a fitted effect of over 60% in size; further: potency means the concentration at half of the fitted maximal effect
In short: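 Cells (DT40 wild type, 300/well) are treated with DMSO-dissolved compounds after a ~0.5 h pre-incubation and kept 40 h at 37 C/5% CO2. Viability is then measured by CellTiter-Glo luminescence following 30 min at room temperature.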

[17] = target: Androgen receptor (Homo sapiens) (UniProt P10275); experiment: qHTS assay to identify small molecule antagonists of the androgen receptor (AR) signaling pathway (AID 743035; active means well fitted inhibition curve with a large enough effect in the signal ratio in the repeat runs, not every such curve was filed as active; inconclusive means weak or mixed curves, or effect the other way; inactive means no such curve, though single readings can be large or run the other way; the % refers to the signal ratio)
In short: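 Antagonism is scored as loss of R1881-driven beta-lactamase reporter expression in HEK293 cells carrying the reporter under a UAS element, after 16 h co-treatment at 37C and a 2 h room-temperature FRET substrate read.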

[18] = target: Androgen receptor (Homo sapiens) (UniProt P10275); experiment: qHTS assay to identify small molecule antagonists of the androgen receptor (AR) signaling pathway using the MDA cell line (AID 743042; further: nearly all actives have a fitted effect of over 55% in size)
In short: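 Antagonist mode: compounds plus R1881 agonist added to MDA-kb2 AR-luc cells, incubated 16 h at 37C. Luciferase reporter luminescence quantified, with multiplexed CellTiter-Fluor readout for cell viability.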

[19] = target: Androgen receptor (Homo sapiens) (UniProt P10275); experiment: qHTS assay to identify small molecule agonists of the androgen receptor (AR) signaling pathway (AID 743036; active means well fitted activation curve with a large enough effect in the signal ratio in the repeat runs, with a control signal flat, not every such curve was filed as active; inconclusive means weak or mixed curves, or effect the other way; inactive means no such curve, though single readings can be large or run the other way; the % refers to the signal ratio)
In short: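 Following a 4 h settling period, AR-UAS-bla HEK293 cells were dosed with compounds for 16 h at 37C. A 2 h room-temperature incubation with LiveBLAzer B/G FRET substrate preceded the fluorescence measurement.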

[20] = target: Androgen receptor (Homo sapiens) (UniProt P10275); experiment: qHTS assay to identify small molecule agonists of the androgen receptor (AR) signaling pathway using the MDA cell line (AID 743040; further: nearly all actives have a fitted effect of over 20% in size)
In short: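 After a 5 h incubation at 37C and 0% CO2, MDA-kb2 reporter cells were dosed with compounds in DMSO and kept 16 h under the same conditions. Luciferase activity was then read as luminescence with ONE-Glo.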

Androgen receptor (Homo sapiens), sequence (P10275 whole entry, looked up): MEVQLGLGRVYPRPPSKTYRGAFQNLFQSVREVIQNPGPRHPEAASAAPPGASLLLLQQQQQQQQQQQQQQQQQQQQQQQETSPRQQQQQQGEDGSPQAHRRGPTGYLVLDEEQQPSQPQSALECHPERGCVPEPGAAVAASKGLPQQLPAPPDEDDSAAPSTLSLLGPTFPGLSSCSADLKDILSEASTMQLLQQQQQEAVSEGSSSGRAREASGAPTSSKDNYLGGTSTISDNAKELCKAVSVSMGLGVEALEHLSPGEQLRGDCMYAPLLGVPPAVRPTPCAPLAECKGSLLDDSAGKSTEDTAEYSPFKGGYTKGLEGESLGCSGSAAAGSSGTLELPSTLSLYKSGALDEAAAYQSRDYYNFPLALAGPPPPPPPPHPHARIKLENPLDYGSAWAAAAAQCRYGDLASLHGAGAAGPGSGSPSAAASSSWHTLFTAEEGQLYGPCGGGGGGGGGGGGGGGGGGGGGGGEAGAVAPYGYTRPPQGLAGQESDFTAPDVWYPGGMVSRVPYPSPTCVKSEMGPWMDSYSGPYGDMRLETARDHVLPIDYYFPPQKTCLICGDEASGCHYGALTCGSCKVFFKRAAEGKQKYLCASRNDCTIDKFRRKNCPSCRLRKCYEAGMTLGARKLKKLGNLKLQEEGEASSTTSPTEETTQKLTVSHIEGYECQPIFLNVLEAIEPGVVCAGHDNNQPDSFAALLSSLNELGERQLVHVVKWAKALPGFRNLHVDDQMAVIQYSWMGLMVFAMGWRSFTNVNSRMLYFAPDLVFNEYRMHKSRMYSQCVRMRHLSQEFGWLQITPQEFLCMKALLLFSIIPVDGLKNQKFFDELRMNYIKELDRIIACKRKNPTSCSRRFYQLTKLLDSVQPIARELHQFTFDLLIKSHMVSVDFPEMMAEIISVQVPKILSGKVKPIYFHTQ
Glucocorticoid receptor (Homo sapiens), sequence (P04150 whole entry, looked up): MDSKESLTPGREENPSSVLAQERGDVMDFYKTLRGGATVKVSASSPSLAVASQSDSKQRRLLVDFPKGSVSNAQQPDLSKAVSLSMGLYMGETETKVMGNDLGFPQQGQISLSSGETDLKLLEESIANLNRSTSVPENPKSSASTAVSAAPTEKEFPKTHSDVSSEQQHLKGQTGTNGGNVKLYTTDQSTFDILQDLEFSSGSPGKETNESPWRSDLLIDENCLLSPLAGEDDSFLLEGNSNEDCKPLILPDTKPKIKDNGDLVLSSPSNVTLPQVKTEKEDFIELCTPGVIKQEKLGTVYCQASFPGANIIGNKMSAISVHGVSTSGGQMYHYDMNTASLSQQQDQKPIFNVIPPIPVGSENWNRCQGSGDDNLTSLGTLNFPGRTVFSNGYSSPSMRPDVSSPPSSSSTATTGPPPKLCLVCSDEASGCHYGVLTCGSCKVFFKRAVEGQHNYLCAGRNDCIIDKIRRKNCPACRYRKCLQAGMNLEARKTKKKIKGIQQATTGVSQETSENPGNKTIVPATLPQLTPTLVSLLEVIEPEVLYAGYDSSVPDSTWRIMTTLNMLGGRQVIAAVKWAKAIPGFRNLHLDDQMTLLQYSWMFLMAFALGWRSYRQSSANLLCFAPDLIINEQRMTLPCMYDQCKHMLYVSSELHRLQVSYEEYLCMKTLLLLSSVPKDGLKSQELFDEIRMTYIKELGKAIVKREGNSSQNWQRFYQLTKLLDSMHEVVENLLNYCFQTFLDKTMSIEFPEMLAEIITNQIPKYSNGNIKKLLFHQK

| Structure (SMILES) | Potency [1] | Potency [2] | Potency [3] | Potency [4] | Potency [5] | Potency [6] | Potency [7] | Potency [8] | Potency [9] | Potency [10] | Potency [11] | Potency [12] | Potency [13] | Potency [14] | Potency [15] | Potency [16] | Potency [17] | Potency [18] | outcome [19] | Potency [20] |
| --- | --- | --- | --- | --- | --- | --- | --- | --- | --- | --- | --- | --- | --- | --- | --- | --- | --- | --- | --- | --- |
| CC(=O)[C@@]1(O)CC[C@H]2[C@@H]3C[C@H](C)C4=CC(=O)C=C[C@]4(C)[C@@]3(F)[C@@H](O)C[C@@]21C | inactive | inactive | inactive | inactive | inactive | inactive | inactive | 12.9 nM [inconclusive] (active) and 3.5 nM (active) | inactive | 43.3 µM (active) | inactive | inactive |  |  |  |  |  |  |  |  |
| COC(=O)c1ccc(C)cc1 | inactive | inactive | inactive | inactive | inactive | inactive | inactive | inactive | inactive | inactive | inactive | inactive | inactive | inactive |  |  |  |  |  |  |
| CNC[C@H](O)c1ccc(O)c(O)c1 | inactive | inactive | inactive |  | inactive | inactive | inactive |  | inactive |  | inactive | inactive |  | inactive | inactive | 29.8 µM (active) |  |  |  |  |
| OC[C@@H](O)[C@@H](O[C@@H]1O[C@H](CO)[C@H](O)[C@H](O)[C@H]1O)[C@H](O)[C@@H](O)CO | inactive | inactive | inactive |  | inactive | inactive | inactive |  | inactive | inactive | inactive | inactive |  | inactive | inactive | inactive |  |  |  |  |
| CCC/C=C/C=O | inactive | inactive | inactive |  | inactive | inactive | inactive | inactive | inactive | inactive | inactive | inactive | inactive | inactive | inactive | inactive | inactive | inactive |  |  |
| Oc1ccc(C(c2ccc(O)cc2)C(Cl)(Cl)Cl)cc1 | inactive | inactive | inactive |  | inactive | inactive | inactive |  |  | 60.9 µM (active) and 19.3 µM (active) | 49 µM (active) | inactive | 21.9 µM (active) | 60.9 µM (active) and 48.6 µM (active) | inactive | 24.3 µM (active) |  |  |  |  |
| C=CN1CCCC1=O | inactive | inactive | inactive | inactive | inactive | inactive | inactive |  | inactive | inactive | inactive | inactive |  | inactive |  | inactive |  |  |  |  |
| C=CCNCC=C | inactive | inactive | inactive |  | inactive | inactive | inactive | inactive | inactive |  | inactive | inactive | inactive | inactive | inactive | inactive |  |  |  |  |
| CC1(C)OC(=O)NC1=O | inactive | inactive | inactive |  | inactive | inactive | inactive | inactive | inactive | inactive | inactive | inactive | inactive | inactive | inactive | inactive |  |  |  |  |
| [O-]/[N+](=N\O)c1ccccc1 | inactive | inactive | inactive |  | inactive | inactive | inactive |  | inactive |  | inactive | inactive |  | inactive | inactive |  |  |  |  |  |
| O=C(O)CCCCCCCCCCCC(=O)O | inactive | inactive | inactive | inactive | inactive | inactive | inactive |  | inactive |  | inactive | inactive |  | inactive |  |  |  |  |  |  |
| CCCCCCCCCCC(CO)CCCCCCCC (stereo not drawn) | inactive | inactive | inactive |  | inactive | inactive | inactive | inactive | inactive | inactive | inactive | inactive | inactive | inactive |  | inactive |  |  |  |  |
| c1ccc2c(c1)[nH]c1ccccc12 | inactive | inactive | inactive |  | inactive | inactive | inactive | inactive | inactive |  | inactive | inactive | inactive | inactive |  | inactive | inactive | inactive | inactive | inactive |
| CC1(C)O[C@@H]2C[C@H]3[C@@H]4C[C@H](F)C5=CC(=O)C=C[C@]5(C)[C@@]4(F)[C@@H](O)C[C@]3(C)[C@]2(C(=O)CO)O1 | inactive | inactive | inactive |  | inactive | inactive | inactive | 3.8 nM (active) and 1.2 nM (active) | inactive |  | inactive | inactive |  | inactive | inactive |  |  |  |  |  |
| CCCCCCCCCCCCO | inactive | inactive | inactive |  | inactive | inactive | inactive |  | inactive | inactive | inactive | inactive |  | inactive | inactive |  |  |  |  |  |
| CCCCCCC(C)O (stereo not drawn) | inactive |  | inactive | inactive | inactive | inactive | inactive | inactive | inactive | inactive | inactive | inactive | inactive | inactive | inactive |  |  |  |  |  |
| Nc1cc(Cl)c(N)c(Cl)c1 | inactive |  | inactive |  | inactive | inactive | inactive | inactive | inactive |  | inactive | inactive | inactive |  | inactive |  |  |  |  |  |
| C=C[C@@]1(C)CC(=O)[C@]2(O)[C@@]3(C)[C@@H](O)CCC(C)(C)[C@@H]3[C@H](O)[C@H](OC(C)=O)[C@@]2(C)O1 | inactive |  | inactive | inactive | inactive | inactive | inactive | inactive | inactive |  |  | 26.6 µM (active) and 38.6 µM (active) |  | inactive and 48.6 µM (active) |  | 26.6 µM (active) and 30.6 µM (active) |  |  |  |  |
| CC(C)[C@@H]1CC[C@@H](C)CC1=O | inactive |  | inactive |  | inactive | inactive | inactive |  | inactive | inactive | inactive | inactive |  | inactive |  | inactive |  |  |  |  |
| Cc1ccc(/C(=C\CN2CCCC2)c2ccccn2)cc1 | inactive |  | inactive | inactive | inactive | inactive | inactive |  | inactive | 23.7 µM (active) and 64.3 µM (active) | inactive | inactive |  | inactive and 57.3 µM (active) | inactive |  |  |  |  |  |
| CCCN1C=CN(C)C1 | inactive |  | inactive | inactive | inactive | inactive | inactive |  | inactive |  | inactive | inactive |  | inactive | inactive | inactive |  |  |  |  |
| CCCCCCCC/C=C\CCCCCCCC(=O)O | inactive |  | inactive |  | inactive | inactive | inactive | inactive | inactive |  | inactive | inactive |  | inactive | inactive | inactive |  |  |  |  |
| CC(=O)Oc1c(C)c(C)c2c(c1C)CC[C@@](C)(CCC[C@H](C)CCC[C@H](C)CCCC(C)C)O2 | inactive |  | inactive |  | inactive | inactive | inactive |  | inactive |  | inactive | inactive |  |  |  |  |  |  |  |  |
| CCCCCC=O | inactive |  | inactive | inactive | inactive | inactive | inactive |  | inactive | inactive | inactive | inactive |  | inactive | inactive | inactive |  |  |  |  |
| C[N+](C)(C)CCO | inactive |  | inactive |  | inactive | inactive | inactive |  | inactive |  | inactive | inactive |  | inactive | inactive | inactive |  |  |  |  |
| CCCCCC1C(=O)CCC1CC(=O)OC (stereo not drawn) | inactive |  | inactive | inactive | inactive | inactive | inactive |  | inactive |  | inactive | inactive |  | inactive | inactive |  |  |  |  |  |
| Nc1cc([N+](=O)[O-])ccc1C(=O)O | inactive |  | inactive | inactive | inactive | inactive | inactive |  | inactive |  | inactive | inactive |  | inactive | inactive | inactive |  |  |  |  |
